Values joined by “and” are separate entries in the source; they are usually repeats but may differ in a detail not shown here. Equal entries are not always repeated. The panel holds about 79,000 compounds, 15% with a hit somewhere; the sample as a whole holds those more often. Some compounds were tested as several samples or in several runs, with calls that do not always agree. Active and inactive are the calls of the source. Cut-off read from the data, not from the text of the source: active = growth inhibition above about 70%; inactive = the rest.

The nature of test [1]: NCI Yeast Anticancer Drug Screen. Data for the rad50 strain (AID 155).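 Note: 0% = growth of vehicle-only cultures of the same strain.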 The conditions noted are these: S. cerevisiae rad50 strain growth inhibition, stronger effect = higher value. The gist of the method: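 Readout: growth inhibition relative to vehicle-treated cultures. Compound exposure was carried out in a genetically defined yeast strain deficient in DNA damage repair.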
Test [2] in a line: NCI Yeast Anticancer Drug Screen. Data for the mec2-1 strain (AID 157). Conditions: S. cerevisiae mec2-1 strain, stronger effect = higher value. In outline: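 Cells of the genetically defined mec2-1 yeast strain are incubated with test compound. Inhibition of growth is calculated against vehicle-treated controls.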
A short description of test [3]: NCI Yeast Anticancer Drug Screen. Data for the sgs1 mgt1 strain (AID 161).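 Note: 0% = growth of cultures given vehicle only.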 Conditions: S. cerevisiae sgs1 mgt1 strain, stronger effect = higher value. The gist of the method:
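Read-out: growth inhibition vs vehicle controls. Cells: mutant yeast strain deficient in DNA damage repair.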

A short description of test [4]: NCI Yeast Anticancer Drug Screen. Data for the cln2 rad14 strain (AID 165).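 Note: 0% = growth equal to vehicle treated cultures.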 Conditions: S. cerevisiae cln2 rad14 strain, stronger effect = higher value. In outline: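 The screen exposed genetically defined yeast (cln2 rad14) to test compounds and scored growth inhibition relative to vehicle-treated controls.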
Test [5] is described as follows: NCI Yeast Anticancer Drug Screen. Data for the bub3 strain (AID 167). The conditions noted are these: S. cerevisiae bub3 mutant strain, stronger effect = higher value. The gist of the method: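 Readout: yeast growth inhibition, expressed relative to vehicle-only wells. The test organism is a mutant strain from a panel with lesions in DNA repair or checkpoint genes.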
Test [6] can be described thus: NCI Yeast Anticancer Drug Screen. Data for the mlh1 rad18 strain (AID 175). Conditions: S. cerevisiae mlh1 rad18 strain growth inhibition, stronger effect = higher value. In outline: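 Compound-treated yeast growth, normalised to vehicle controls. Strain bears defined DNA repair mutations.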
[7] abbreviates: at 5.0 µM (retest, dose inferred, filed as 0.5).
Where [8] appears, read: at 50.0 µM (retest, dose inferred, filed as 5.0).

Regarding `CCOC(=O)c1c[nH]c2c([N+](=O)[O-])cc(OC)cc2c1=O`, the growth inhibition in test [1] (setting [7]) is -1% (inactive); in test [1] (setting [8]) it was 32% (inactive); in test [1] (at 50.0 µM), 10.6% (inactive) and 61.4% (inactive); in test [2] (setting [7]), 2% (inactive); in test [2] (setting [8]), 21% (inactive); in test [2] (at 50.0 µM), 40.1% (inactive) and 35.2% (inactive). Further, the growth inhibition in test [3] (setting [7]) was 3% (inactive); in test [3] (setting [8]), 41% (inactive); in test [3] (at 50.0 µM), 36% (inactive) and 16.3% (inactive); in test [4] (setting [7]), -6% (inactive); in test [4] (setting [8]), 24% (inactive); in test [4] (at 50.0 µM) it was -11.7% (inactive) and -10.1% (inactive). Besides, the growth inhibition in test [5] (setting [7]) was 2% (inactive); in test [5] (setting [8]), 46% (inactive); in test [5] (at 50.0 µM), 18.6% (inactive) and 61% (inactive); in test [6] (setting [7]), 6% (inactive); in test [6] (setting [8]) it was 42% (inactive); in test [6] (at 50.0 µM), 56.9% (inactive) and 73% (active).
Turning to `O=C1CSC(=S)N1c1ccc(F)c(F)c1`, the growth inhibition in test [1] (setting [7]) is 4% (inactive); in test [1] (setting [8]) it was 90% (active); in test [1] (at 50.0 µM) it was 97.5% (active); in test [2] (setting [7]) it was -12% (inactive); in test [2] (setting [8]), 95% (active); in test [2] (at 50.0 µM), 97.2% (active). The growth inhibition in test [3] (setting [7]) is 4% (inactive); in test [3] (setting [8]), 94% (active); in test [3] (at 50.0 µM), 97% (active); in test [4] (setting [7]) it was -3% (inactive); in test [4] (setting [8]), 43% (inactive); in test [4] (at 50.0 µM), 86.2% (active). The growth inhibition in test [5] (setting [7]) was 0% (inactive); in test [5] (setting [8]), 92% (active); in test [5] (at 50.0 µM), 96.3% (active); in test [6] (setting [7]) it was -3% (inactive); in test [6] (setting [8]), 95% (active); in test [6] (at 50.0 µM), 96.4% (active).
For the molecule `Nc1ccc2c3c(cccc13)C(=O)N(CCCBr)C2=O`, the growth inhibition is 9% (inactive) in test [1] (setting [7]); 98% (active) in test [1] (setting [8]); 92.9% (active) in test [1] (at 50.0 µM); -5% (inactive) in test [2] (setting [7]); 67% (inactive) in test [2] (setting [8]); 0.7% (inactive) in test [2] (at 50.0 µM). Further, the growth inhibition in test [3] (setting [7]) was -17% (inactive); in test [3] (setting [8]) it was 80% (active); in test [3] (at 50.0 µM), 55.4% (inactive); in test [4] (setting [7]), 16% (inactive); in test [4] (setting [8]) it was 88% (active); in test [4] (at 50.0 µM), 45.1% (inactive). The growth inhibition was 6% (inactive) in test [5] (setting [7]); 78% (active) in test [5] (setting [8]); 5.15% (inactive) in test [5] (at 50.0 µM); 32% (inactive) in test [6] (setting [7]); 94% (active) in test [6] (setting [8]); 82.8% (active) in test [6] (at 50.0 µM).
On to `N=S(c1ccccc1[N+](=O)[O-])c1ccccc1[N+](=O)[O-]`, for which the growth inhibition is 13% (inactive) and 8% (inactive) in test [1] (setting [7]); 4% (inactive) and 52% (inactive) in test [1] (setting [8]); 68.2% (inactive) and 54.1% (inactive) in test [1] (at 50.0 µM); 2% (inactive) and 7% (inactive) in test [2] (setting [7]); 15% (inactive) and 53% (inactive) in test [2] (setting [8]); 17.4% (inactive) and 22.4% (inactive) in test [2] (at 50.0 µM). The growth inhibition in test [3] (setting [7]) is -24% (inactive) and 32% (inactive); in test [3] (setting [8]), 39% (inactive) and 77% (active); in test [3] (at 50.0 µM), 69.5% (inactive) and 75.5% (active); in test [4] (setting [7]), 8% (inactive) and 6% (inactive); in test [4] (setting [8]), 9% (inactive) and 49% (inactive); in test [4] (at 50.0 µM), 25.3% (inactive) and 61.9% (inactive). Also, the growth inhibition was -7% (inactive) and 2% (inactive) in test [5] (setting [7]); -6% (inactive) and 73% (active) in test [5] (setting [8]); 36.9% (inactive) and 26.8% (inactive) in test [5] (at 50.0 µM); -14% (inactive) and 20% (inactive) in test [6] (setting [7]); -1% (inactive) and 83% (active) in test [6] (setting [8]); 79.8% (active) and 76.3% (active) in test [6] (at 50.0 µM).
On to `CC(=O)OCC(=O)[C@H]1CC[C@H]2[C@@H]3CC=C4C[C@@H](O)CC[C@]4(C)[C@H]3CC[C@]12C`, for which the growth inhibition in test [1] (setting [7]) is 54% (inactive); in test [1] (setting [8]), 91% (active); in test [1] (at 50.0 µM) it was 89.8% (active); in test [2] (setting [7]), 33% (inactive); in test [2] (setting [8]), 91% (active); in test [2] (at 50.0 µM), -5.65% (inactive). Also, the growth inhibition in test [3] (setting [7]) is 60% (inactive); in test [3] (setting [8]), 94% (active); in test [3] (at 50.0 µM) it was 48.5% (inactive); in test [4] (setting [7]), 18% (inactive); in test [4] (setting [8]), 95% (active); in test [4] (at 50.0 µM), 55.8% (inactive). Besides, the growth inhibition in test [5] (setting [7]) was 23% (inactive); in test [5] (setting [8]), 91% (active); in test [5] (at 50.0 µM), -17.4% (inactive); in test [6] (setting [7]), 65% (inactive); in test [6] (setting [8]), 95% (active); in test [6] (at 50.0 µM), 81.1% (active).
Consider `COC(=O)C1OC(OC(C)=O)C(OC(C)=O)C(OC(C)=O)C1OC(C)=O` (stereo unspecified), for which the growth inhibition in test [1] (setting [7]) was -4% (inactive); in test [1] (setting [8]) it was 5% (inactive); in test [1] (at 50.0 µM) it was 7.25% (inactive) and 3.25% (inactive); in test [2] (setting [7]), -6% (inactive); in test [2] (setting [8]) it was 8% (inactive); in test [2] (at 50.0 µM), 14.4% (inactive) and 8.2% (inactive). The growth inhibition in test [3] (setting [7]) is -5% (inactive); in test [3] (setting [8]), 9% (inactive); in test [3] (at 50.0 µM), 7.05% (inactive) and 10.9% (inactive); in test [4] (setting [7]), 1% (inactive); in test [4] (setting [8]) it was -2% (inactive); in test [4] (at 50.0 µM), -12.2% (inactive) and 60.5% (inactive). Moreover, the growth inhibition in test [5] (setting [7]) was -4% (inactive); in test [5] (setting [8]), 11% (inactive); in test [5] (at 50.0 µM), -7.15% (inactive) and 24.6% (inactive); in test [6] (setting [7]) it was -7% (inactive); in test [6] (setting [8]) it was 14% (inactive); in test [6] (at 50.0 µM), 16% (inactive) and 9.3% (inactive).
On to `CCN(CC)CCC(=O)/C=C/c1ccccc1`, for which the growth inhibition in test [1] (setting [7]) is 31% (inactive); in test [1] (setting [8]), 95% (active); in test [1] (at 50.0 µM) it was 99.3% (active) and 29.2% (inactive); in test [2] (setting [7]) it was 27% (inactive); in test [2] (setting [8]), 100% (active); in test [2] (at 50.0 µM), 99.6% (active) and 56.1% (inactive). Further, the growth inhibition in test [3] (setting [7]) was 60% (inactive); in test [3] (setting [8]), 100% (active); in test [3] (at 50.0 µM), 99.5% (active) and 28.6% (inactive); in test [4] (setting [7]), 42% (inactive); in test [4] (setting [8]), 97% (active); in test [4] (at 50.0 µM) it was 99.3% (active) and 6.75% (inactive). The growth inhibition is 58% (inactive) in test [5] (setting [7]); 99% (active) in test [5] (setting [8]); 99.5% (active) and 49.5% (inactive) in test [5] (at 50.0 µM); 32% (inactive) in test [6] (setting [7]); 99% (active) in test [6] (setting [8]); 99.3% (active) and 36% (inactive) in test [6] (at 50.0 µM).

The values above are taken from PubChem BioAssay (NCI).
